# This is a sample that favours compounds with a hit; in the whole collection about 2.9% have one here.
# DAGLB inh: diacylglycerol lipase beta (human) inhibition | inhibition, % at 5.17 µM | Q8NCG7 | HEK293T DAGLB membrane lysate, EnzChek fluorogenic substrate | AID 504411 | 340,000 tested, 0.059% active; in the data active = inhibition above about 34%
# sPLA2-III inh: Inhibits HGIII-sPLA2 liposome hydrolysis, primary screen. Q9NZ20. QFRET BODIPY PC-A2 liposome hydrolysis, fluorescence. inhibition, % at 12.2 µM. 370,000 tested, 0.56% active;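 active = inhibition above mean plus 3 SD of compounds lying within the high and low control bounds, cut at about 19% in these data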
# Myeloid diff 2: promotes myeloid progenitor differentiation; ER-HoxA9 myeloid progenitors, lysozyme-GFP differentiation, flow cytometry; calls only at 10 µM; 360,000 tested, 1% active; AID 624256;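 active = normalized GFP-positive differentiation at or above the plate's own cutoff, the solvent-only control mean plus 3 SD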;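 also: cells exposed to compound for four days before flow analysis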
# H9c2 protect: modulators protecting cardiomyocytes from myocardial damage; H9c2 cardiomyocytes, H2O2 injury protection, ATPLite, 2 h; 360,000 tested, 0.63% active; protection from H2O2 cell death, % at 20 µM; AID 588492;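 active = compounds giving at least 50% protection of heart cells from peroxide-induced death in the single-dose screen, raw or plate-pattern-corrected value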
# Rtt109 HAT inh: inhibitors of Candida albicans Rtt109/Vps75 histone acetyltransferase | Q5AAJ8 | purified Rtt109/Vps75, ThioGlo CoA-SH fluorescence, 4 h | inhibition, % at 34.9 µM | 330,000 tested, 0.16% active | AID 540336;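 active = inhibition of at least 50% in every replicate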
# ABHD5 PLIN5 PPI: blocks binding of human ABHD5 to perilipin-5 | Q00G26+Q8WTS1 | Split G. princeps luciferase complementation, luminescence, 4 h | inhibition, % at 4 µM | 360,000 tested, 0.78% active;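 active = inhibition above the mean inhibition across every tested compound plus 3 SD, cut at about 22% in these data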
# Hits are given with their value; 0 = inactive; ? = inconclusive; - = no result given; + = active, no number.
SMILES,DAGLB inh,sPLA2-III inh,Myeloid diff 2,H9c2 protect,Rtt109 HAT inh,ABHD5 PLIN5 PPI
O=C(CN1CCOCC1)Nc1cccc(C(F)(F)F)c1,0,0,0,0,55,0
CC(NC(=O)COC(=O)CCc1nc2ccccc2c(=O)[nH]1)c1ccccc1 (centres undefined),0,0,0,0,0,0
CCCCCc1cc(=O)oc2c(C(CCN3CCCCC3)c3ccc4c(c3)OCO4)c(OC)cc(OC)c12 (centres undefined),0,0,+,0,0,0
O=C(C[C@@H]1C/C=C/CCCC(=O)O[C@H](c2ccccc2)CNC1=O)NCCO,0,0,0,0,0,0
CN1CCN(CC(O)COc2ccc(OCC(O)CN3CCN(C)CC3)cc2)CC1 (centres undefined),0,0,0,0,0,0
CC(=O)c1ccc(NC(=S)NCC(c2ccco2)N2CCCC2)cc1 (centres undefined),0,0,+,0,0,0
CC(C)c1ccc(NC(=O)COC(=O)C2CC3C=CC2C3)cc1 (centres undefined),0,0,0,0,0,0
COc1cc2c(C(=O)NCc3ccccn3)cn(CC(C)C)c(=O)c2cc1OC,0,0,0,53.8,0,0
O=C(/C=C/c1ccc(Cl)cc1)Nc1nccs1,0,0,+,0,0,0
Nc1c(C(=O)Nc2ccccc2F)sc2nc(-c3cccnc3)ccc12,0,0,0,0,0,0
CCOC(=O)C1CCN(c2nc(N)c3c(N)nc(SCC(=O)O)cc3c2C#N)CC1,0,0,0,0,68,0
CC(=O)Nc1ccc(S(=O)(=O)N2CCC(NC(=O)C(Cc3cccn3C)NC(C)=O)CC2)cc1 (centres undefined),0,0,0,0,0,22.7
Cn1nnnc1Sc1ncnc2scc(-c3ccc(-c4ccccc4)cc3)c12,0,0,0,0,0,0
Cc1ccc(NC(=O)OCc2cc(-c3ccccc3)on2)cc1,0,0,0,0,55.8,0
O=C1OCCN1C(=O)[C@H]1[C@H](c2ccc(Cl)cc2)C(c2ccccc2)=NN1c1ccc(Br)cc1,0,0,0,0,0,0
COc1cc(OC)c(OC)cc1/C=C1/C(=O)N=C(N)N1C,0,0,0,0,0,0
CC1(C)C(/C=C/C=C/C=C/C=C2\N(CCCCS(=O)(=O)O)c3ccc4ccccc4c3C2(C)C)=[N+](CCCCS(=O)(=O)[O-])c2ccc3ccccc3c21,0,-,0,0,0,54
O=C(NNS(=O)(=O)c1ccccc1[N+](=O)[O-])c1ccccc1Cl,0,0,+,0,0,0
O=C(Cn1c(=O)sc2ccccc21)NCc1ccccn1,0,0,+,0,0,0
Cc1cccc(NC(=O)c2cc(-c3cc(C)ccc3O)n[nH]2)c1,0,0,0,0,0,0
COc1ccc(C=NNC(=S)Nc2ccc(F)cc2)cc1OC,0,22.6,0,0,0,0
Cc1ccc(C(=O)NCCN2CCOCC2)c(Cl)c1,0,0,+,0,0,0
CCOc1ccccc1Nc1nnc(SCC(=O)NC2CCS(=O)(=O)C2)s1 (centres undefined),0,0,0,0,0,0
CCCOc1ccc(CNC(=O)c2ccc3c(c2)N(CC)CCS3)cc1,0,0,+,0,0,0
CC(=N\Nc1ccccc1)/C(=N/O)C(=O)Nc1ccccc1,0,0,0,0,0,0
SMILES,DAGLB inh,sPLA2-III inh,Myeloid diff 2,H9c2 protect,Rtt109 HAT inh,ABHD5 PLIN5 PPI
O=C(Nc1ccccc1N1CCN(C(=O)c2ccccc2)CC1)c1ccccc1Cl,0,0,0,0,0,0
CCN(CC)S(=O)(=O)c1cc(NC(=O)C(C)N2CCc3ccccc32)ccc1C (centres undefined),0,0,+,0,0,0
O=C(CSc1nnc(-c2ccccc2)n1Cc1ccccc1)NNC(=O)c1ccccc1O,0,0,0,59.2,0,0
CCOc1ccc2c(c1)C(=O)C(=O)N2CC1COc2ccccc2O1 (centres undefined),0,0,?,0,0,0
CCN1C(=O)/C(=C\c2ccco2)C(C(=O)OC)=C1C,0,0,0,0,0,0
Nc1c(C(=O)NCc2ccco2)c2nc3ccccc3nc2n1CCc1ccccc1,0,0,0,0,0,0
CC(C)Oc1ccc(Br)cc1/C=N\NC(N)=S,0,0,+,0,0,0
C=C1CCN([C@@H](C)C(=O)OCc2cccc(C)c2)S(=O)(=O)c2ccccc21,0,0,0,0,0,0
COc1ccc(N2C(=O)C(=O)/C(=C(/O)c3ccc(C)cc3)C2c2cccnc2)cc1 (centres undefined),0,0,+,0,0,0
